From PubChem BioAssay

assay: JC-1 mitochondrial signal, unstimulated myeloma cells – cell-based, JC-1 fluorescence, RPMI8226, 24 h, 100 nL compound, profiling panel (AID 1169); conditions: JC-1 mitochondrial potential fluorescence, higher = more signal; note: test concentration not given here

Structure (SMILES) | z-score
CO[C@H]1COC(=O)CCC[C@H](C)[C@H](OC)COC(=O)CC=C[C@@H]1C | 0.226
CCO[C@H](c1cc(OC)cc([N+](=O)[O-])c1OC)[C@H](C)[C@@H](OC)[C@H](C)C=CCC(=O)OC | -0.441
O=C1[C@H]2[C@H]3[C@H](O)[C@H](O)CC(=NOC[C@@H](O)COCc4ccco4)[C@@H]3CC[C@H]2C(=O)N1Cc1ccccc1 | -0.271
COC(=O)CC=C[C@@H](C)[C@@H](C=NOC[C@@H](O)COCc1ccco1)OC | 0.501
C[C@@H](c1ccccc1)N1C(=O)[C@H]2[C@H]3[C@H](O)[C@H](O)CC(=NNC(=O)OCc4ccccc4)[C@@H]3CC[C@H]2C1=O | 0.102
CCOC(=O)[C@H](Cc1ccccc1)NC(=O)CCC1CC(OC(=O)NCc2ccc3c(c2)OCO3)CC2(CCCC(COC(=O)NCCOC)O2)O1 (stereo partly specified) | -0.817
CCOC(=O)CCN1C(=O)[C@H]2[C@H]3[C@H](O)[C@H](O)CC(=NNC(=O)OCc4ccccc4)[C@H]3CC[C@H]2C1=O | -0.0449
COc1ccc(O[C@H]2C=C[C@@H](c3ccccc3)O[C@@H]2COC(=O)CCC(C)=NOC[C@@H](O)COCc2ccco2)cc1 | -0.313
CCCCOC(OCCCC)C(O)CSc1ccc2ccccc2c1 (stereo unspecified) | 0.591
CC(C)CON=C1C[C@@H](O)[C@@H](O)[C@@H]2[C@@H]3C(=O)N(Cc4ccc5c(c4)OCO5)C(=O)[C@@H]3CC[C@@H]12 | 0.492
COC(=O)[C@H](C)NC(=O)CCC1CC(OC(=O)NCCc2ccc(F)cc2)CC2(CCCC(COC(=O)NCCc3ccccc3OC)O2)O1 (stereo partly specified) | 0.0549
CCN1C(=O)[C@H]2[C@@H]3C(=CC[C@H]2C1=O)C(=O)[C@H]1O[C@H]1[C@H]3O | -0.991
C[C@H]1CC[C@@H](C(=O)O)N[C@@H]1c1cccc(N2CCCC2=O)c1 | 0.468
CCOC(=O)CCN1C(=O)[C@H]2[C@H]3[C@H](O)[C@H](O)CC(=NO[C@@H]4O[C@H](CO)[C@@H](O)[C@H](O)[C@H]4O)[C@H]3CC[C@H]2C1=O | -0.225
O=C1C2=CC[C@H]3C(=O)N(Cc4ccccc4)C(=O)[C@H]3[C@H]2[C@H](O)[C@@H]2O[C@H]12 | -1.05
CC(CCC(=O)OC[C@H]1O[C@H](C#Cc2ccccc2)C=C[C@@H]1Oc1ccc(C)cc1)=NO[C@@H](C)c1cc(-c2c(C)cc(C)cc2C)no1 | 0.621
CO[C@@H]1[C@H](O)CO[C@H]1C=Cc1ccccc1 | 0.337
COc1ccc(O[C@H]2C=C[C@@H](c3ccccc3)O[C@@H]2COC(=O)NCc2cccc3ccccc23)cc1 | 0.396

Structure (SMILES) | z-score
CCOC(=O)CCN1C(=O)[C@H]2[C@@H]3C(=CC[C@H]2C1=O)C(=O)[C@H]1O[C@H]1[C@H]3O | -1.1
COC(=O)[C@H](Cc1ccccc1)NC(=O)[C@@H](C)CO | -0.186
CC(CCC(=O)OC[C@H]1O[C@H](C#Cc2ccccc2)C=C[C@@H]1Oc1ccc(C)cc1)=NO[C@H](C)c1cn([C@@H]2COC[C@H]2O)nn1 | -0.072
COC(=O)[C@H](C)NC(=O)CC=C[C@@H](C)[C@@H]1C=C[C@H](O)[C@@H](CO)O1 | 0.685
COc1ccc(O[C@H]2C=C[C@@H](c3ccccc3)O[C@@H]2CON=C(C)CCN2CCCc3nc(C)c(C)cc32)cc1 | 0.414
COC(=O)[C@H](CCSC)NC(=O)CC=C[C@@H](C)CO | -0.545
CC(CCN1CCc2nc(-c3ccccc3)c(-c3ccccc3)cc2C1)=NO[C@@H](C)c1cc(-c2c(C)cc(C)cc2C)no1 | -0.535
CCOC(=O)[C@H](CC(C)C)NC(=O)CCC1CC(OC(=O)NCc2ccc3c(c2)OCO3)CC2(CCCC(COC(=O)NCCc3ccc(Cl)cc3)O2)O1 (stereo partly specified) | -0.966
CN1CCc2nc(-c3ccccc3)c(-c3ccccc3)cc2C1 | 0.344
CC(C)CON=C1C[C@@H](O)[C@@H](O)[C@@H]2[C@@H]3C(=O)N([C@@H](C)c4ccccc4)C(=O)[C@@H]3CC[C@@H]12 | 0.638
CC(CCC(=O)OC[C@H]1O[C@H](C#Cc2ccccc2)C=C[C@@H]1Oc1ccc(C)cc1)=NOC[C@@H](C)[C@H](OCc1ccccc1)C(C)C | 1.06
CC1(C)O[C@H]2OC([C@H](O)CON3C(=O)c4ccccc4C3=O)[C@H](O)[C@H]2O1 (stereo partly specified) | -0.484
C#CCCCON=C1C[C@@H](O)[C@@H](O)[C@@H]2[C@@H]3C(=O)N(CC)C(=O)[C@@H]3CC[C@H]12 | -0.569
CCCC[C@H]1CN2[C@@H](CC[C@@H](C)[C@@H]2c2ccc(Br)cc2)C(=O)O1 | -0.221
C[C@@H]1CC[C@H]2C(=O)O[C@@H](CN=[N+]=[N-])CN2[C@H]1c1ccc(Br)cc1 | -1.18
CCOC(=O)[C@H](CC(C)C)NC(=O)CCC1CC(OC(=O)NCc2ccc3c(c2)OCO3)CC2(CCCC(COC(=O)NCCc3ccccc3OC)O2)O1 (stereo partly specified) | -0.282
CCCNC(=O)OC[C@H]1O[C@H](CCON=C2C[C@@H](O)[C@@H](O)[C@@H]3[C@@H]4C(=O)N(CC)C(=O)[C@@H]4CC[C@@H]23)C=C[C@@H]1Oc1ccc(OC)cc1 | 0.195
COCOc1ccc(Br)cc1C(=O)C=Cc1ccc2c(c1)OCO2 | -1.12
